# Measured values as given in PubChem BioAssay (Tox21).
# A number with no mark means an inactive call. Results filed as inconclusive are left out. A call without a number means that no potency is given here. Active and inactive are the calls of the source. Unless noted, calls come from the whole dose curve; as a rule, active = well fitted curve in the direction sought with a large enough effect in the repeat runs; inconclusive = weak or mixed curves; inactive = no such curve, though single readings can be large; an effect the other way counts as inactive or inconclusive.
# Key:
# [1] = qHTS RealTime-Glo MT Cell Viability Assay in HEK293 cells - 0 hour (AID 1224880); note: top concentration of the series differs between compounds; nearly all actives have a fitted effect of over 45% in size
# Procedure, shortened: (§1)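 Kinetic, non-lysing viability readout. Seed HEK293 (600/well) with reagent, incubate 5 h at 37 C/5% CO2, pin 23 nL compound in DMSO, incubate at 37 C, read luminescence at 0, 8, 16, 24, 32, 40 h.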
# [2] = A CellTox Green Cytotoxicity Assay to monitor cytotoxicity in HEK293 cells - 32 hour (AID 1224881); note: nearly all actives have a fitted effect of over 40% in size; note: potency is the fitted concentration of half-maximal effect
# Procedure, shortened: (§2)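 Real-time, in one plate: 600 HEK293 cells/well with dead-cell DNA dye, pinned compound after 5 h, 37 C incubation over 40 h; viable cells give no appreciable fluorescence.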
# [3] = A CellTox Green Cytotoxicity Assay to monitor cytotoxicity in HepG2 cells - 0 hour (AID 1224882); note: nearly all actives have a fitted effect of over 35% in size
# Procedure, shortened: (§3)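 Cytotoxicity was tracked as dead-cell DNA fluorescence in HepG2 cells treated with test compounds at 37 C; each time-point value comes from one kinetic series spanning 0, 8, 16, 24, 32 and 40 h.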
# [4] = A CellTox Green Cytotoxicity Assay to monitor cytotoxicity in HepG2 cells - 32 hour (AID 1224883); note: nearly all actives have a fitted effect of over 50% in size
# Procedure, shortened: as §3
# [5] = A CellTox Green Cytotoxicity Assay to monitor cytotoxicity in HEK293 cells - 8 hour (AID 1224884); note: nearly all actives have a fitted effect of over 35% in size
# Procedure, shortened: as §2
# [6] = qHTS RealTime-Glo MT Cell Viability Assay in HepG2 cells - 16 hour (AID 1224885); note: nearly all actives have a fitted effect of over 50% in size
# Procedure, shortened: (§4)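 Viability was tracked continuously by NanoLuc luminescence from prosubstrate reduced by living HepG2 cells, at successive time points over 40 h of compound exposure. Cells with reagent were preincubated 5 h at 37 °C before compound addition.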
# [7] = qHTS RealTime-Glo MT Cell Viability Assay in HEK293 cells - 24 hour (AID 1224886); note: nearly all actives have a fitted effect of over 50% in size; note: potency is the fitted concentration of half-maximal effect
# Procedure, shortened: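 Viability tracked continuously by luminescence as live cells reduce a prosubstrate for NanoLuc; HEK293 cells preincubated 5 h, compound-treated at 37 C, and read at 0, 8, 16, 24, 32 and 40 h.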
# [8] = qHTS RealTime-Glo MT Cell Viability Assay in HEK293 cells - 8 hour (AID 1224887); note: top concentration of the series differs between compounds; nearly all actives have a fitted effect of over 50% in size
# Procedure, shortened: as §1
# [9] = A CellTox Green Cytotoxicity Assay to monitor cytotoxicity in HEK293 cells - 16 hour (AID 1224888); note: nearly all actives have a fitted effect of over 35% in size
# Procedure, shortened: as §2
# [10] = qHTS RealTime-Glo MT Cell Viability Assay in HepG2 cells - 0 hour (AID 1224889); note: nearly all actives have a fitted effect of over 50% in size
# Procedure, shortened: as §4
# [11] = A CellTox Green Cytotoxicity Assay to monitor cytotoxicity in HepG2 cells - 8 hour (AID 1224890); note: nearly all actives have a fitted effect of over 45% in size
# Procedure, shortened: as §3
# [12] = qHTS assay to identify small molecule antagonists of the estrogen receptor alpha (ER-alpha) signaling pathway using the BG1 cell line in the presence of 0.1 nM 17-beta-estradiol - cell viability counter screen (AID 1259241); note: nearly all actives have a fitted effect of over 40% in size
# Procedure, shortened: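 Live-cell protease activity (CellTiter-Fluor fluorescence, 30 min) was read in the same wells after VM7Luc4E2 cells had been exposed to compounds with 0.1 nM 17beta-estradiol for 22 hr at 37C.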
# [13] = qHTS assay to identify small molecule antagonists of the androgen receptor (AR) signaling pathway using the MDA cell line in the presence of 0.5 nM R1881 - cell viability counter screen (AID 1259242); note: nearly all actives have a fitted effect of over 45% in size
# Procedure, shortened: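 Cells seeded at 3,000/well and allowed 5 hr at 37C, 0% CO2 before compound transfer and R1881 (0.5 nM final) addition; 16 hr later, live-cell protease fluorescence indicated cytotoxicity.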
# [14] = qHTS assay to identify small molecule phospholipidosis (PLD) inducers (AID 1259344; active = well fitted curve in the direction sought with a large enough effect; an effect the other way counts as inactive or inconclusive)
# Procedure, shortened: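 After 4 h attachment on collagen I, HepG2 cells were dosed with compound alongside LipidTOX Red, kept 24 h at 37 C, fixed, and imaged for lamellar phospholipid pits.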
# [15] = qHTS assay to identify small molecule HDAC inhibitors (AID 1259364);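 note: wild-type HCT-116 cells with endogenous class I/II HDAC activity; top concentration of the series differs between compounds; nearly all actives have a fitted effect of over 45% in size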
# Procedure, shortened: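 HCT-116 wt cells, 1,500/well, overnight attach. Compounds (DMSO) 2 h, 37 °C. HDAC-Glo I/II, 30 min RT. Luminescence.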
# [16] = qHTS assay to identify small molecule HDAC inhibitors - cell viability counter screen (AID 1259365)
# Procedure, shortened: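 HCT-116 (wild type), 1,500 cells/well, overnight 37C/5% CO2; compound in DMSO 2hr; CellTiter-Glo 30min RT; luminescence read.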
# [17] = qHTS assay to identify small molecule agonists of the sonic hedgehog signaling (Shh) pathway - cell viability counter screen (AID 1259366); note: nearly all actives have a fitted effect of over 50% in size
# Procedure, shortened: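 CellTiter-Fluor fluorescence read-out, 1 hr at 37C, added after 23hr compound exposure. Cells: 3T3 Gli1-Luc, an NIH/3T3 clone with stably integrated Gli1-Luc reporter, plated 4hr before compound.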
# [18] = qHTS assay to identify small molecule antagonists of the sonic hedgehog signaling (Shh) pathway - cell viability counter screen (AID 1259367); note: nearly all actives have a fitted effect of over 55% in size
# Procedure, shortened: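 Conditioned medium drove Shh signaling in 3T3 Gli1-Luc cells exposed to compounds at 37C and 5% CO2. Viability was determined from CellTiter-Fluor fluorescence, with reagent incubated 1 hr after 23 hr of treatment.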
# [19] = target: Estrogen receptor (Homo sapiens) (UniProt P03372); assay: qHTS assay to identify small molecule antagonists of the estrogen receptor alpha (ER-alpha) signaling pathway using the BG1 cell line in the presence of 0.1 nM 17-beta-estradiol (AID 1259244); note: nearly all actives have a fitted effect of over 50% in size
# Chain of Estrogen receptor (Homo sapiens) (P03372 whole entry, looked up): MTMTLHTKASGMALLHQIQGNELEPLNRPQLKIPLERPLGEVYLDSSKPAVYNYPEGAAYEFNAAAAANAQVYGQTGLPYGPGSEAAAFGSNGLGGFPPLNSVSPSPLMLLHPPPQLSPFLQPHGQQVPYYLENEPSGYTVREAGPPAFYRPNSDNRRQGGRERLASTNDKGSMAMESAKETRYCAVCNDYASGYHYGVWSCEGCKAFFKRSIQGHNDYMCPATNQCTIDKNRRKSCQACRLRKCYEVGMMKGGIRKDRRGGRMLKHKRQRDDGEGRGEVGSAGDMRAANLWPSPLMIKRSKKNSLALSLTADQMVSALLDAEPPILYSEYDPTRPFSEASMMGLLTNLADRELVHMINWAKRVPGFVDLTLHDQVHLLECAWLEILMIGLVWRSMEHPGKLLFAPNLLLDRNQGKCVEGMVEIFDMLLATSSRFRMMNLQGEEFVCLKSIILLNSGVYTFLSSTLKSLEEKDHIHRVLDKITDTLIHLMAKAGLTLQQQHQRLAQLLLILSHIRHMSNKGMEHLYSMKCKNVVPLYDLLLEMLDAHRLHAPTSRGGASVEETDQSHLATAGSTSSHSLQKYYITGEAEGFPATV
# Procedure, shortened: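 Luciferase signal from VM7Luc4E2 ERE-reporter cells, co-dosed with test compound and 0.1 nM final 17beta-estradiol for 22 h, read with ONE-Glo.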
# [20] = target: Androgen receptor (Homo sapiens) (UniProt P10275); assay: qHTS assay to identify small molecule antagonists of the androgen receptor (AR) signaling pathway using the MDA cell line in the presence of 0.5 nM R1881 (AID 1259243); note: nearly all actives have a fitted effect of over 50% in size
# Chain of Androgen receptor (Homo sapiens) (P10275 whole entry, looked up): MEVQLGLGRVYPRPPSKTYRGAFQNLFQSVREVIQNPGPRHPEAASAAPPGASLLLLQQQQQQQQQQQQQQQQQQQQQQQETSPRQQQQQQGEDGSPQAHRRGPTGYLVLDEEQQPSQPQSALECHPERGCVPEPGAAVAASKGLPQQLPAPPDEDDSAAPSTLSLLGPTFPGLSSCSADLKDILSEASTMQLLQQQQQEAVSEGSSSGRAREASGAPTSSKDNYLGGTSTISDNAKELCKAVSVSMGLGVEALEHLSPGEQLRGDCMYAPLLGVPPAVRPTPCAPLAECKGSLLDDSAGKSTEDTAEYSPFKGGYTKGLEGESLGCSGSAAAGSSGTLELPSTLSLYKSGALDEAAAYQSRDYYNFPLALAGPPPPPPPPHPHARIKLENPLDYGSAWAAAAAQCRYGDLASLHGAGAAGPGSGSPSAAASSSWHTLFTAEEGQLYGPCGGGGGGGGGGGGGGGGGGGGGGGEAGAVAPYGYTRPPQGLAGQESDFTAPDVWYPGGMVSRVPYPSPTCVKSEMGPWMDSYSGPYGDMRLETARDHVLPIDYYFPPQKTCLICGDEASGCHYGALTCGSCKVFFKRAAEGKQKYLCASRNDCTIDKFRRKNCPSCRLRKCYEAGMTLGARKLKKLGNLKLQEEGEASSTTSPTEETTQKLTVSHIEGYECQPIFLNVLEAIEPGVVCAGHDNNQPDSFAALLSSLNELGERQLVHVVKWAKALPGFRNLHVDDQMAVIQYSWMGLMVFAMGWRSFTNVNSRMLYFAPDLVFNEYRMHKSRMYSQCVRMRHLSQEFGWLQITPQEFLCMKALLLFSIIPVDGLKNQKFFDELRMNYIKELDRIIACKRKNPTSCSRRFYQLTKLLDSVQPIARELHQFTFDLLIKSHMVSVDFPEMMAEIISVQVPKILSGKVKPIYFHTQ
# Procedure, shortened: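 Luminescence from an AR/GR-responsive MMTV-luciferase construct in MDA-kb2 breast carcinoma cells, read 30 min after ONE-Glo, following 16 hr co-treatment with compounds and 0.5 nM R1881.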
SMILES,Potency [1],Potency [2],Potency [3],Potency [4],Potency [5],Potency [6],Potency [7],Potency [8],Potency [9],Potency [10],Potency [11],Potency [12],Potency [13],Potency [14],Potency [15],Potency [16],Potency [17],Potency [18],Potency [19],Potency [20]
CCCCCCNC(=O)n1cc(F)c(=O)[nH]c1=O,inactive,inactive,inactive,inactive,inactive,inactive,inactive,inactive,inactive,inactive,inactive,inactive,inactive,inactive,inactive,inactive,inactive,inactive,–,–
CC1CC(C)C(=O)C1=O (configuration not stated),inactive,inactive,inactive,inactive,inactive,inactive,13.8 µM (active),inactive,inactive,inactive,inactive,inactive,inactive,–,inactive,inactive,inactive,inactive,–,–
CCCCCC[C@@H](O)C/C=C\CCCCCCCC(=O)OCC(O)CO (some centres not stated),inactive,inactive,inactive,inactive,inactive,inactive,inactive,inactive,inactive,inactive,inactive,inactive,inactive,–,inactive,inactive,inactive,inactive,inactive,–
CC1CC(OC(=O)C(O)c2ccccc2)CC(C)(C)N1C (configuration not stated),inactive,inactive,inactive,inactive,inactive,inactive,inactive,inactive,inactive,inactive,inactive,inactive,inactive,inactive,inactive,inactive,inactive,inactive,–,–
Cc1cc(C)c(N)cc1C,inactive,inactive,inactive,inactive,inactive,inactive,inactive,inactive,inactive,inactive,inactive,inactive,inactive,–,inactive,inactive,inactive,inactive,inactive,–
CCCCCC[C@@H](O)C/C=C\CCCCCCCC(=O)O,inactive,inactive,inactive,inactive,inactive,inactive,inactive,inactive,inactive,inactive,inactive,inactive,inactive,inactive,inactive,–,inactive,inactive,–,–
O=C1CCCCCCCCCCOCCCCO1,inactive,49 µM (active),inactive,inactive,inactive,inactive,inactive,inactive,inactive,inactive,inactive,inactive,inactive,–,inactive,inactive,inactive,inactive,–,–
CCC1(CO)COCOC1,inactive,inactive,inactive,inactive,inactive,inactive,inactive,inactive,inactive,inactive,inactive,inactive,inactive,–,inactive,inactive,inactive,inactive,inactive,–
Nc1ncnc2c1ncn2[C@H]1CC[C@@H](CO)O1,inactive,inactive,inactive,inactive,inactive,inactive,inactive,inactive,inactive,inactive,inactive,inactive,inactive,inactive,inactive,inactive,inactive,inactive,inactive,–
Cc1cc(C)cc(N)c1,inactive,inactive,inactive,inactive,inactive,inactive,inactive,inactive,inactive,inactive,inactive,inactive,inactive,–,–,–,inactive,inactive,inactive,–
CCC(=O)OC,inactive,inactive,inactive,inactive,inactive,inactive,inactive,inactive,inactive,inactive,inactive,inactive,inactive,–,–,inactive,inactive,inactive,inactive,–
C/C=C/C=C/C=O,inactive,inactive,inactive,inactive,inactive,inactive,inactive,inactive,inactive,inactive,inactive,inactive,inactive,–,inactive,–,inactive,inactive,inactive,–
Cc1cscn1,inactive,inactive,inactive,inactive,inactive,inactive,inactive,inactive,inactive,inactive,inactive,inactive,inactive,–,–,inactive,inactive,inactive,inactive,inactive
CC(O)c1ccccc1 (configuration not stated),inactive,inactive,inactive,inactive,inactive,inactive,inactive,inactive,inactive,inactive,inactive,inactive,inactive,–,–,inactive,inactive,inactive,inactive,–
CC/C=C1/OC(=O)c2ccccc21,inactive,inactive,inactive,inactive,inactive,inactive,inactive,inactive,inactive,inactive,inactive,inactive,inactive,–,–,inactive,–,–,–,–
C=C1C[C@@]23CC[C@H]4[C@@](C)(CCC[C@@]4(C)C(=O)O[C@@H]4O[C@H](CO)[C@@H](O)[C@H](O)[C@H]4O)[C@@H]2CC[C@]1(O[C@@H]1O[C@H](CO)[C@@H](O)[C@H](O[C@@H]2O[C@H](CO)[C@@H](O)[C@H](O)[C@H]2O)[C@H]1O[C@@H]1O[C@H](CO)[C@@H](O)[C@H](O)[C@H]1O)C3,inactive,inactive,inactive,inactive,inactive,inactive,inactive,inactive,inactive,inactive,inactive,inactive,inactive,–,inactive,inactive,inactive,inactive,inactive,–
